# Data reported in PubChem BioAssay (NCATS).
# Values without a mark were called inactive. Results filed as inconclusive are left out. Where a call stands in place of a potency, no number is given. Calls of active or inactive are those of the source. Unless noted, the call rests on the fitted dose curve; in most records, active means well fitted curve in the direction sought with a large enough effect; inconclusive means small, poorly fitted or top-dose-only effect, or another doubt; inactive means no such curve, though single readings can be large; an effect the other way counts as inactive or inconclusive.
# How the values were obtained:
# [1] = target: Rap guanine nucleotide exchange factor 3 (Homo sapiens) (UniProt O95398); assay: Confirmatory qHTS for agonist of cAMP-regulated guanine nucleotide exchange factor 3 (EPAC1) (AID 1645881);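 further: EPAC1 catalysed release of BODIPY-GDP from Rap1B seen as fluorescence loss; nearly all actives have a fitted effect of over 75% in size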
# [2] = target: Rap guanine nucleotide exchange factor 4 (Homo sapiens) (UniProt Q8WZA2); assay: Confirmatory qHTS for agonist of cAMP-regulated guanine nucleotide exchange factor 4 (EPAC2) (AID 1645884);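 further: nucleotide exchange releases bodipy-GDP from Rap1 and this lowers its fluorescence; nearly all actives have a fitted effect of over 65% in size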
# [3] = target: Rap guanine nucleotide exchange factor 4 (Homo sapiens) (UniProt Q8WZA2); assay: Confirmatory qHTS for antagonist of cAMP-regulated guanine nucleotide exchange factor 4 (EPAC2) (AID 1645885); further: nearly all actives have a fitted effect of over 25% in size; further: potency means the concentration at half of the fitted maximal effect
# [4] = target: Rap guanine nucleotide exchange factor 3 (Homo sapiens) (UniProt O95398); assay: Counterscreen qHTS for agonist of cAMP-regulated guanine nucleotide exchange factor 3 (EPAC1) (AID 1645889); further: nearly all actives have a fitted effect of over 40% in size
# In short: (§1)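 Rap1B-BODIPY-GDP 250 nM + GDP 50 uM; cpds 7-pt, final 9.74 nM–152 uM (activator mode) or from 7.32 nM upwards (inhibitor mode); RT; FI 480/540 nm at 5 and 30 min, then ± cAMP, reread.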
# [5] = target: Lysosomal acid glucosylceramidase (Homo sapiens) (UniProt P04062); assay: Glucocerebrosidase-p2 (AID 348; in the data active means potency below about 10 µM; further: potency means the concentration at half of the fitted maximal effect); conditions: purified GBA, blue fluorogenic substrate, 40 min
# In short: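 Normal human glucocerebrosidase (0.2 nM) with blue fluorogenic substrate (80 uM final) in citrate/phosphate pH 5.9 with 10mM sodium taurocholate, 0.01% tween-20; 40 min RT, NaOH/glycine stop; fluorescence Ex 365/Em 440; AC50 from a titration from 0.6 nM upwards.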
# [6] = AP1 Signaling Pathway (AID 357; active means well fitted curve in either direction with a large enough effect, not every such curve was filed as active;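 further: ME-180 reporter cells stimulated with EGF at its EC50 level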); conditions: ME-180 (cervical carcinoma) AP-1-bla reporter, EGF-induced, beta-lactamase ratio, 5 h; at 7.69 µM (top of the series) unless noted
# In short: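 Beta-lactamase reporter under AP-1 response element, ME-180 background. Stimulus: EC50 EGF. Compound exposure 5 h, 37 °C. Detection: CCF4, 2.5 h RT, 460/530 nm. Values: AC50 from titration.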
# [7] = Stat Signaling Pathway (AID 446; active means well fitted curve in either direction with a large enough effect, not every such curve was filed as active;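 further: ME-180 cervical cancer cells given 40 pM IL-6 alongside compound; SIE-controlled beta-lactamase reporter measured as 460/530 nm FRET emission ratio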)
# In short: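 Overnight-plated ME-180 cells bearing a STAT Inducible Element beta-lactamase reporter; 5 h co-exposure to compound and 40 pM IL-6; values normalized to 300 pM IL-6 and 125 nM JAK inhibitor controls.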
# [8] = target: Glucocorticoid receptor (Homo sapiens) (UniProt P04150); assay: GR-GFP Redistribution (AID 450;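 active means compounds whose dose series gives a full or clear partial fitted curve of increased nuclear translocation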; further: potency means the concentration at half of the fitted maximal effect); conditions: U2OS GR-GFP nuclear translocation, laser cytometry, 2 h
# [9] = target: Glucocorticoid receptor (Homo sapiens) (UniProt P04150); assay: GR-EFC Redistribution (AID 451; calls by dose curve; further: potency means the concentration at half of the fitted maximal effect); conditions: CHO-K1 GR-EFC translocation, beta-gal luminescence, 2 h
# In short: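 Translocation of GR-ED fusion to nuclear EA restores b-gal, read by luminescence after 1 h room-temperature detection. Engineered CHO-K1 biosensor cells, 1,000/well, exposed 2 h at 37 C to titrations up to 46 uM final.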
# [10] = target: Mitogen-activated protein kinase 10 (Mus musculus) (UniProt Q61831); assay: JNK3 AlphaScreen Assay (AID 530; active means well fitted curve in either direction with a large enough effect, not every such curve was filed as active;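 further: kinase came from lysate of stimulated human HepG2 cells; signal reports phosphorylation of biotinylated GST-cJun 1-79 at Ser73 with 10 µM ATP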)
# In short: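 qHTS titrations with 15 min compound pre-incubation before adding ATP (10 uM final). Read-out: AlphaScreen of Ser73-phosphorylated biotin-GST-cJun using HepG2 lysate JNK3 activated by IL-1β and TNFα.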
# [11] = target: 3',5'-cyclic-AMP phosphodiesterase 4B (Homo sapiens) (UniProt Q07343); assay: qHTS Assay for Inhibitors of PDE-IV (AID 607; active means well fitted activation curve with a large enough effect in the main read-out, with a control signal flat, not every such curve was filed as active)
# In short: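 Live HEK293 cells with a modified cyclic nucleotide-gated (CNG) channel report intracellular cAMP via membrane-potential dye fluorescence (ex 535/em 590 nm). Endogenous PDE-IV was targeted. Compounds were tested at up to 22.9 uM final; RO 20-1724 100 uM served as control.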
# [12] = target: Cytochrome P450 3A4 (Homo sapiens) (UniProt P08684); assay: qHTS Assay for Activators of Cytochrome P450 3A4 (AID 885); further: nearly all actives have a fitted effect of over 65% in size
# In short: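 Using 20nM recombinant human CYP3A4 in potassium phosphate (200mM), substrate Luciferin-PPXE at 25uM, luminescent luciferin detection followed a 60-min RT NADPH reaction; data scaled to 57 uM ketoconazole.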
# [13] = target: Cytochrome P450 2C19 (Homo sapiens) (UniProt P33261); assay: qHTS Assay for Inhibitors and Substrates of Cytochrome P450 2C19 (AID 899); further: potency means the concentration at half of the fitted maximal effect; nearly all actives have a fitted effect of over 60% in size
# In short: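 Luminescence readout of luciferin formed from 10uM Luciferin-H EGE (KM level) by 5 nM CYP2C19 in 50mM KPO4. 60 min NADPH-driven reaction at 37C after 10 min compound preincubation; data scaled to 57uM ketoconazole inhibition.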
# [14] = target: Rap guanine nucleotide exchange factor 3 (Homo sapiens) (UniProt O95398); assay: Counterscreen qHTS for antagonist of cAMP-regulated guanine nucleotide exchange factor 3 (EPAC1) (AID 1645888);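 further: fluorescence loss as bound BODIPY-GDP is released from Rap1B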
# In short: as §1
# [15] = target: Cytochrome P450 1A2 (Homo sapiens) (UniProt P05177); assay: p450-cyp1a2 (AID 410; calls by dose curve; further: potency means the concentration at half of the fitted maximal effect)
# In short: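 Luminescent demethylation readout: Luciferin-ME (100uM, equal to Km) turned over by 20nM CYP1A2 for 60 min at room temperature after NADPH regeneration addition, following 10 min compound preincubation. Normalization used 57 uM furafylline as full inhibition.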
# [16] = target: Cytochrome P450 3A4 (Homo sapiens) (UniProt P08684); assay: qHTS Assay for Inhibitors and Substrates of Cytochrome P450 3A4 (AID 884); further: potency means the concentration at half of the fitted maximal effect; nearly all actives have a fitted effect of over 50% in size
# In short: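 Luminescent readout of luciferin produced by CYP3A4 (20 nM) dealkylation of Luciferin-PPXE, 25 uM (its KM). NADPH-driven reaction ran 60 min at RT after 10 min compound preincubation; data scaled to 57 uM ketoconazole as 100% inhibition.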
# [17] = Confirmation and Secondary Assay for Modulators of Hemoglobin Beta Chain Splicing at IVS2 654 locus (AID 910);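 further: HeLa cells stably carrying EGFP split by mutant beta-globin IVS2-654 intron; per-well total GFP intensity by laser scanning cytometry after 2-day treatment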
# In short: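 Readout: per-well total peak green fluorescence (488 nm ex, 500–520 nm em) from objects 5–250 µm, reflecting correct splicing of an EGFP-654 reporter. Compounds were applied for 2 days at 37 °C to overnight-plated HeLa EGFP-654 cells; controls were DMSO and 500 nM IVS2-654 PNA.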
# [18] = Confirmation and Secondary Assay for Modulators of Hemoglobin Beta Chain Splicing at IVS2 705 locus (AID 930);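 further: HeLa cells stably expressing the EGFP-705 splicing reporter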
# In short: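 HeLa cells stably carrying EGFP interrupted by mutant beta-globin IVS2-705 intron (CMV-driven) were seeded at 500 cells/well, treated next day with compound for 2 days at 37C; corrected splicing restores EGFP, read as total peak GFP intensity per well.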
# Chain of Glucocorticoid receptor (Homo sapiens) (P04150 whole entry, looked up, the tested form may be a part): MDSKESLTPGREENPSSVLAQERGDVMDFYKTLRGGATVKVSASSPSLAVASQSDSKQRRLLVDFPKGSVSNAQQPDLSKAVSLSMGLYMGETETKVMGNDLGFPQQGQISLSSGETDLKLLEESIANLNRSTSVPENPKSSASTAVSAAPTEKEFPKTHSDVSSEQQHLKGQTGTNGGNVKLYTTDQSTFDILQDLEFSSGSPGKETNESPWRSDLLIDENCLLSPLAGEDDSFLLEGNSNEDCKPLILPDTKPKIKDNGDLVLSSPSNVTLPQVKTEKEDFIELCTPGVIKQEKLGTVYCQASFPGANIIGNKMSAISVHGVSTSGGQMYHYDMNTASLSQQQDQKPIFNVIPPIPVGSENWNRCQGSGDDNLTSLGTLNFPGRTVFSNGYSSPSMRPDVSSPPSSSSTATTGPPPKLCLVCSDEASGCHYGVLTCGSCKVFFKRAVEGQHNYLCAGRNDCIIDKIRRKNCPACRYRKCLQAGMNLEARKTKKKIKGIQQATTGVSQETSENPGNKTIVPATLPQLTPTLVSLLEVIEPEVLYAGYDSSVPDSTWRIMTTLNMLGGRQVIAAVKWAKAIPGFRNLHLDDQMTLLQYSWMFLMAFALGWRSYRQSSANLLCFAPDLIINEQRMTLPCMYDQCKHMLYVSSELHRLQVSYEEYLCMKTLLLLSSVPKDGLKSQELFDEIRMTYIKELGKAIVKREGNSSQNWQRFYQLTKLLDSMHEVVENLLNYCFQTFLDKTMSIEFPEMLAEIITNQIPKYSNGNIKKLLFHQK
# Chain of Rap guanine nucleotide exchange factor 4 (Homo sapiens) (Q8WZA2 whole entry, looked up): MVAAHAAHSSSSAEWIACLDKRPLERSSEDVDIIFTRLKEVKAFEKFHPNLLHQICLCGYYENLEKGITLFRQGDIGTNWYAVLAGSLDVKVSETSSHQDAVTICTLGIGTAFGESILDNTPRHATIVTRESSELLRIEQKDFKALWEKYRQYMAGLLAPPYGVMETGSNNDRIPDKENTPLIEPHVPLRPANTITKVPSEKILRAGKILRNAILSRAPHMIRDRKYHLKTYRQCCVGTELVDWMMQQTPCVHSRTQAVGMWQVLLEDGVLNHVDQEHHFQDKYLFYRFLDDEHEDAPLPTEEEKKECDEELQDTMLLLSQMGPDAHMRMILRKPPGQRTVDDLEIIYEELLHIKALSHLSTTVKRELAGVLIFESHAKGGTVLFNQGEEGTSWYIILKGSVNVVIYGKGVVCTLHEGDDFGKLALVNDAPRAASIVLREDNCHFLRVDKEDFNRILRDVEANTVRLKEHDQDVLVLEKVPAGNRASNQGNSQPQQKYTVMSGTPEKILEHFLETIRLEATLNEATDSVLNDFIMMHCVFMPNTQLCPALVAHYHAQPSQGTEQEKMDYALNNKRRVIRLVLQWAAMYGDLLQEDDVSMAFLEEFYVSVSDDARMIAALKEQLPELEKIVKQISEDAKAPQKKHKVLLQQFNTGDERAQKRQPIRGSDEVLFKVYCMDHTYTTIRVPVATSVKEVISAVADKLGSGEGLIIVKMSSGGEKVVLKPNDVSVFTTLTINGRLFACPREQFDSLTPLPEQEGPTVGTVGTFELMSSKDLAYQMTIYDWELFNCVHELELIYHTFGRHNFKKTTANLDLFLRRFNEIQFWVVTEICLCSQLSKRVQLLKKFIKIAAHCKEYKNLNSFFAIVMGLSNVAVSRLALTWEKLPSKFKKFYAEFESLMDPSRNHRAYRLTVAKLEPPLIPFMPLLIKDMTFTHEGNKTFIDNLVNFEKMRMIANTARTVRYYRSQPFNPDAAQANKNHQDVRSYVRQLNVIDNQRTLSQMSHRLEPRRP
# Chain of Cytochrome P450 3A4 (Homo sapiens) (P08684 whole entry, looked up): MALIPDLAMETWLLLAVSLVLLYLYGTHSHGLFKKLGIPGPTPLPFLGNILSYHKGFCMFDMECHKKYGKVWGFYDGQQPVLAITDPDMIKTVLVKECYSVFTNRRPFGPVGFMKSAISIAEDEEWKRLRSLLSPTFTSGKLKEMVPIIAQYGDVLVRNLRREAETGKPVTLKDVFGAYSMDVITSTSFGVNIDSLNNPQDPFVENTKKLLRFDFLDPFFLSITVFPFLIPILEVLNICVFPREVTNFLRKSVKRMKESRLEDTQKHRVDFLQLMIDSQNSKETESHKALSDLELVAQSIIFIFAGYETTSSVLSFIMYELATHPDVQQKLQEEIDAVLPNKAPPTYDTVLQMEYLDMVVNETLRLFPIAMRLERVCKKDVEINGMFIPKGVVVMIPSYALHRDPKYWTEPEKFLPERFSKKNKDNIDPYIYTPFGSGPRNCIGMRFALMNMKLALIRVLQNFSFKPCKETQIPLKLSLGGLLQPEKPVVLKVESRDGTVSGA
# Chain of Rap guanine nucleotide exchange factor 3 (Homo sapiens) (O95398 whole entry, looked up): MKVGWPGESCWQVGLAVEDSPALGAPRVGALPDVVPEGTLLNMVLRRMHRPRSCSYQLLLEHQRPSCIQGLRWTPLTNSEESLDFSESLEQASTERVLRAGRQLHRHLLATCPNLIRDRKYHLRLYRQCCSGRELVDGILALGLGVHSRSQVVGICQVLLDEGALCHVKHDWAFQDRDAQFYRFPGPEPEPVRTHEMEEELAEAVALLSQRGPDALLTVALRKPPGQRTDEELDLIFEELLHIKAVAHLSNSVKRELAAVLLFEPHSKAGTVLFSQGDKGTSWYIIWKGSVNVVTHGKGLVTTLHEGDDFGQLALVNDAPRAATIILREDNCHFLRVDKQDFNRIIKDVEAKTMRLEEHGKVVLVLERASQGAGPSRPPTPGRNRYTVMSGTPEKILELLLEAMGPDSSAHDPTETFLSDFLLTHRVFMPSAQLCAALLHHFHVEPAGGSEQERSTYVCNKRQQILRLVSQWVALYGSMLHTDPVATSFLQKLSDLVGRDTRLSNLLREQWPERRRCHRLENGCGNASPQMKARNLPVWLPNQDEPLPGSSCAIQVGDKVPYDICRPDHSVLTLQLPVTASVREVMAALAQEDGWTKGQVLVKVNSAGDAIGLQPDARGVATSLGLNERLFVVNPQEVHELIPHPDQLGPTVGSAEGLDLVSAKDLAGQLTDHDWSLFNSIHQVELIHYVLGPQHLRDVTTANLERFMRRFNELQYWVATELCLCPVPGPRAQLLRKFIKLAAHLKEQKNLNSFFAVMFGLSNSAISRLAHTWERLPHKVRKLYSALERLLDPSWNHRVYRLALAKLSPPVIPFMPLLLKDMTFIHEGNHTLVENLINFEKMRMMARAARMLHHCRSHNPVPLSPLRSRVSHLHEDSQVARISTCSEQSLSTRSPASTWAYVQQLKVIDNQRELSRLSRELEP
# Chain of 3',5'-cyclic-AMP phosphodiesterase 4B (Homo sapiens) (Q07343 whole entry, looked up): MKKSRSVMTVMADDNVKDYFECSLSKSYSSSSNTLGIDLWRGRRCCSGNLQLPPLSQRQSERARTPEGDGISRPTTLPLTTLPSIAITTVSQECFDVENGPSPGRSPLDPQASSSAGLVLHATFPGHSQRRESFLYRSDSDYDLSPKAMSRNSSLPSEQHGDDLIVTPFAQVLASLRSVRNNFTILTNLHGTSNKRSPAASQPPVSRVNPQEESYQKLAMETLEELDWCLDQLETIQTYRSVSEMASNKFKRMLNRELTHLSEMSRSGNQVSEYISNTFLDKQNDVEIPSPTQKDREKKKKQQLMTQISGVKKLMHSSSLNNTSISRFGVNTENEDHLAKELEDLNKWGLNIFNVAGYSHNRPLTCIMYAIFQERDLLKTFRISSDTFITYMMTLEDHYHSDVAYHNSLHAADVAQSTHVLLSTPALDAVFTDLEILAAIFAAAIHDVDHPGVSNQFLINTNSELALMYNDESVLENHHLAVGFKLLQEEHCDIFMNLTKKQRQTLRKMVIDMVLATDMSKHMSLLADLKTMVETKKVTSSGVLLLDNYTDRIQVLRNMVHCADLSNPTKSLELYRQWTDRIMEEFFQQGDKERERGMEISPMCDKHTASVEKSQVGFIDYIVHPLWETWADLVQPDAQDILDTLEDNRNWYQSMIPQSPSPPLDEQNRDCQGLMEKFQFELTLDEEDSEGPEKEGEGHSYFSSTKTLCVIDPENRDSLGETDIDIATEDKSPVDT
# Chain of Cytochrome P450 1A2 (Homo sapiens) (P05177 whole entry, looked up): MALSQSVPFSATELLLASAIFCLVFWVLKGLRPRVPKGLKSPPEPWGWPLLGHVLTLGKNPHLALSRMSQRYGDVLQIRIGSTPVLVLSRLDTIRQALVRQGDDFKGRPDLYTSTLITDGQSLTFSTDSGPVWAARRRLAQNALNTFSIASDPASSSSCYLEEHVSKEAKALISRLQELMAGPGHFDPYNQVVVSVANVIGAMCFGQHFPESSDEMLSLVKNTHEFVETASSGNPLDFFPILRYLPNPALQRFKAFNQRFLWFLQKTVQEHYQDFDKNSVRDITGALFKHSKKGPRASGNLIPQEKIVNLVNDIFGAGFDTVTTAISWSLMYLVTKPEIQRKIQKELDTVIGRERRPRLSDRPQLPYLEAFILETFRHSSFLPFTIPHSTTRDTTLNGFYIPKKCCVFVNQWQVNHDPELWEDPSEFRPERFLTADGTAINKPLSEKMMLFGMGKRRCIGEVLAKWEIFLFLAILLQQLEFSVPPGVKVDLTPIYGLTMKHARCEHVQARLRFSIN
# Chain of Lysosomal acid glucosylceramidase (Homo sapiens) (P04062 whole entry, looked up): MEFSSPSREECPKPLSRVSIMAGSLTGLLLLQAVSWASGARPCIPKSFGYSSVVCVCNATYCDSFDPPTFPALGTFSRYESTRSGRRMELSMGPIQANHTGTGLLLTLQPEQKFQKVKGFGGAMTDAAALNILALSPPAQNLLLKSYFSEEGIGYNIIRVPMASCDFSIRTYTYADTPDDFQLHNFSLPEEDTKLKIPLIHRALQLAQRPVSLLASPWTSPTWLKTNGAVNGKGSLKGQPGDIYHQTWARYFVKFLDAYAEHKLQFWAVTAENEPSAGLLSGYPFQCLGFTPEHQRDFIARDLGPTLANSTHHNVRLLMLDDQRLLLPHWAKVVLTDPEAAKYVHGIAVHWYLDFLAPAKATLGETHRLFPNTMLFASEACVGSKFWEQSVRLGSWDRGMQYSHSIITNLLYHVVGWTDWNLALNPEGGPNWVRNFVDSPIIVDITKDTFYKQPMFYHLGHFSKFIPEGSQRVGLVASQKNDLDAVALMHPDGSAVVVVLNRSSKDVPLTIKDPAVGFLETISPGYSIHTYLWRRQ
smiles,measurement,setting,value
CCOc1ccccc1CNC(=O)Cn1nc(C)c2c(C)n(-c3ccc(C)cc3)nc2c1=O,Potency,[1],inactive
same,activation,[2],"-0.659% [at 17.1 µM, percent relative to cAMP agonist control]"
same,Potency,[3],inactive
same,activation,[4],18.3% [at 30.8 µM]
Nc1nc(N)c(-c2cccc(C(F)(F)F)c2)c(Cc2cccc(C(F)(F)F)c2)n1,Potency,[5],> 11.4 µM
same,"activity change, negative = inhibition",[6],11.9%
same,outcome,[7],inactive
same,Potency,[8],> 46 µM
same,Potency,[9],> 9.22 µM
same,"activity change, negative = inhibition",[10],3.36% [at 11.4 µM]
same,Potency,[11],inactive
same,"activity change, positive = activation",[12],-31.2% [at 11.4 µM]
same,Potency,[13],2.51 µM (active)
same,Potency,[1],inactive
same,Potency,[2],inactive
same,Potency,[3],inactive
same,Potency,[4],inactive
CCCC[C@@H]1C[C@H]1[C@@H](NC(=O)c1ccco1)c1ccc(Cl)cc1,Potency,[1],inactive
same,Potency,[2],inactive
same,Potency,[3],inactive
same,Potency,[4],inactive
C/C(=N\NC(=O)c1ccc(N/N=C(\C)c2ccc(O)cc2)cc1)c1ccc(O)cc1,Potency,[1],inactive
same,activation,[2],"15.6% [at 17.1 µM, percent relative to cAMP agonist control]"
same,Potency,[3],inactive
same,activation,[4],11.7% [at 30.8 µM]
Cc1cc(C)cc(N(CC(=O)Nc2ccc(C(F)(F)F)cc2)S(=O)(=O)c2c(C)[nH]c(=O)[nH]c2=O)c1,Potency,[1],inactive
same,Potency,[2],inactive
same,Potency,[3],inactive
same,Potency,[4],inactive
CC1(C)CC(CCN(Cc2ccccc2)C(=O)c2ccco2)(c2ccccc2)CCO1 (configuration not stated),Potency,[1],inactive
same,Potency,[2],inactive
same,Potency,[3],inactive
same,Potency,[4],inactive
O=C(O)CN1C(=O)/C(=C\c2cccc(OCc3ccc(F)cc3)c2)SC1=S,Potency,[1],inactive
same,activation,[2],"1.62% [at 17.1 µM, percent relative to cAMP agonist control]"
same,Potency,[3],inactive
same,activation,[4],14.2% [at 30.8 µM]
Cc1ccc(C)c(NC(=O)CN(C)C(=O)c2ccccc2Cc2ccccc2)c1,Potency,[1],inactive
same,Potency,[2],inactive
same,Potency,[14],inactive
Cc1ccccc1C(=O)Nc1ccccc1N1CCCCC1,Potency,[1],inactive
same,Potency,[2],inactive
same,Potency,[14],inactive
COc1ccc(-c2nn3c(-c4cccc(C)c4)nnc3s2)cc1OC,Potency,[1],inactive
same,Potency,[2],inactive
same,Potency,[14],inactive
FC(F)(F)C1=Nc2cccc3cccc(c23)N1,Potency,[1],inactive
same,Potency,[2],inactive
same,Potency,[14],inactive
Cc1cc(NS(=O)(=O)c2ccc(NC(=S)NC(=O)/C=C/c3ccccc3)cc2)no1,Potency,[1],inactive
same,activation,[2],"1.85% [at 17.1 µM, percent relative to cAMP agonist control]"
same,"activity change, negative = inhibition",[14],-2.1% [at 30.8 µM]
COc1cc(/C=C/C(=O)c2ccc3c(c2)OCCO3)cc(Br)c1OCC(=O)N(C)C,Potency,[1],inactive
same,Potency,[2],inactive
same,Potency,[14],inactive
O=C(Cc1c(Sc2ccccc2)c2ccccc2n1Cc1ccccc1)NCCO,Potency,[1],inactive
same,Potency,[2],inactive
same,Potency,[14],inactive
O=C(CN1C(=O)/C(=C2/SC(=S)N(CCS(=O)(=O)O)C2=O)c2ccccc21)Nc1cccc(Br)c1,Potency,[1],inactive
same,Potency,[2],inactive
same,Potency,[14],inactive
CC(=O)C1=CCC(c2ccccc2Cl)N(S(=O)(=O)c2ccc(C)cc2)C1 (configuration not stated),Potency,[1],inactive
same,Potency,[2],inactive
same,Potency,[14],inactive
CCOc1ccc2nc3cc(N=Nc4ccc(N)nc4N)ccc3c(N)c2c1,"activity change, negative = inhibition",[6],4.95%
same,Potency,[15],0.794 µM (active)
same,Potency,[8],> 46 µM
same,Potency,[9],> 9.22 µM
same,"activity change, negative = inhibition",[10],-7.05% [at 11.4 µM]
same,Potency,[11],inactive
same,Potency,[1],inactive
same,activation,[2],"2.08% [at 17.1 µM, percent relative to cAMP agonist control]"
same,Potency,[3],inactive
CCCN(CC(=O)Nc1ccccc1C)C(=O)C1CCN(c2ncnc3sc(C)c(C)c23)CC1,Potency,[1],inactive
same,Potency,[2],inactive
same,Potency,[14],inactive
Cc1ccc(S(=O)(=O)/N=C2\C=C(NS(=O)(=O)c3ccccc3)C(=O)c3ccccc32)c(C)c1,Potency,[1],inactive
same,activation,[2],"5.26% [at 17.1 µM, percent relative to cAMP agonist control]"
same,"activity change, negative = inhibition",[14],-5.99% [at 30.8 µM]
O=c1c(O)c(-c2ccccc2)oc2ccc3occc3c12,Potency,[16],3.16 µM (active)
same,outcome,[12],inactive
same,Potency,[17],inactive
same,Potency,[18],inactive
same,Potency,[1],inactive
same,Potency,[2],inactive
same,Potency,[3],5.55 µM (active)
CC(C)=CCc1c(O)ccc2c1OC(c1ccc(O)c(O)c1)CC2=O (configuration not stated),Potency,[1],inactive
same,Potency,[2],inactive
same,Potency,[14],inactive
COc1ccc(OC)c(NC(=O)c2nc(S(=O)(=O)Cc3ccccc3)ncc2Cl)c1,Potency,[1],inactive
same,Potency,[2],inactive
same,Potency,[14],inactive
